From PubChem BioAssay (NCATS)
Results filed as inconclusive are left out. The source made the active and inactive calls. Unless noted, the call rests on the fitted dose curve; in most records, active means well fitted curve in the direction sought with a large enough effect; inconclusive means small, poorly fitted or top-dose-only effect, or another doubt; inactive means no such curve, though single readings can be large; an effect the other way counts as inactive or inconclusive. Where a SMILES comes first, the peptide text is derived from it. [ ]: non-standard residue; d: D form. Dip = N[C@H](C(=O)O)C(c1ccccc1)c1ccccc1

Experiments:
[1] = Primary qHTS for inhibitors of nuclear receptor binding SET domain protein 2 (NSD2) in an isogenic RCH-ACV NSD2 p.E1099K mutant (9B) (AID 1645876); further: nearly all actives have a fitted effect of over 70% in size; further: potency means the concentration at half of the fitted maximal effect
[2] = Primary qHTS for inhibitors of nuclear receptor binding SET domain protein 2 (NSD2) in an RCH-ACV wild type WT cells (2C) (AID 1645877); further: nearly all actives have a fitted effect of over 70% in size; further: potency means the concentration at half of the fitted maximal effect
[3] = target: Glutathione peroxidase 1 (Homo sapiens) (UniProt P07203); assay: Primary qHTS Assay for Inhibitors of Recombinant Selenoprotein Glutathione Peroxidase 1 (GPX1) (AID 1845191); further: nearly all actives have a fitted effect of over 65% in size; further: potency means the concentration at half of the fitted maximal effect
Method in brief: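 NADPH consumption tracked by fluorescence at 340/450 nm between t=0 and t=15 min, room temperature. Final mix: 10 nM GPX1, 100 nM glutathione reductase, 1 mM GSH, 0.5 mM NADPH, 0.5 mM cumene hydroperoxide, 0.01% BSA; 30 min compound–enzyme preincubation.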

[4] = target: Phospholipid hydroperoxide glutathione peroxidase GPX4 (Homo sapiens) (UniProt P36969); assay: Primary qHTS Assay for Inhibitors of Recombinant Selenoprotein Glutathione Peroxidase 4 (GPX4) (AID 1845192); further: nearly all actives have a fitted effect of over 65% in size; further: potency means the concentration at half of the fitted maximal effect
Method in brief: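 NADPH consumption followed by fluorescence at 340/450 nm, t=0 and after 15 min at room temperature. Reaction started with cumene hydroperoxide (0.5 mM final) after 30 min compound–GPX4 preincubation; final 200 nM GPX4, 100 nM GR, 1 mM GSH, 0.5 mM NADPH.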

[5] = qHTS drug screen for cell cycle checkpoint inhibitors in PARPi-resistant BRCA-mutant ovarian cancer cell lines. (AID 1963452; calls by dose curve); settings: PEO1/OlaR viability, CellTiter-Glo luminescence, 96 h, stronger effect = lower value
Method in brief: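 PEO1, PEO4 and PEO1/OlaR ovarian cancer cells, 600 per well, exposed 96 h at 37C to a dilution series. Viability read by CellTiter-Glo luminescence, normalized to DMSO and empty wells; activity summarized as Z-AUC.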

[6] = measured here: PEO1 parental Z-AUC

Chain of Glutathione peroxidase 1 (Homo sapiens) (P07203 whole entry, looked up): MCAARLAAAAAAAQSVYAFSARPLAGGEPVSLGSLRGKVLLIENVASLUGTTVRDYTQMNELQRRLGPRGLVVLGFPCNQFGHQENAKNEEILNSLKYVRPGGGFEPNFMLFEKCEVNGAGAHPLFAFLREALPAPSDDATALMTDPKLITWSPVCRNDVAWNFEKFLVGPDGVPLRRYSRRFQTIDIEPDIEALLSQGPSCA
Chain of Phospholipid hydroperoxide glutathione peroxidase GPX4 (Homo sapiens) (P36969 whole entry, looked up): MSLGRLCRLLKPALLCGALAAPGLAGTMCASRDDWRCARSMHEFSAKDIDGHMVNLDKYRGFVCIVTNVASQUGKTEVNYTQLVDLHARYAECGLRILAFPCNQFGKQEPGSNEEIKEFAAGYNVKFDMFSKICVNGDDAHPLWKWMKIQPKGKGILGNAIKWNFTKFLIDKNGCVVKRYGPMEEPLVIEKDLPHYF

| Structure (SMILES) | Potency [1] | Potency [2] | Potency [3] | Potency [4] | Z-AUC [5] | Z-AUC [5, 6] | Z-AUC ([5]; measured here: PEO4 Z-AUC) |
| --- | --- | --- | --- | --- | --- | --- | --- |
| CC[C@@H]1[C@H](F)C(=O)N[C@@H]1COc1nccc2cc(C(N)=O)c(OC)cc12 | 14.8 µM (active) | 10.5 µM (active) | inactive | 18 µM (active) | -0.948 (inactive) | -0.251 | 0.0982 |
| C=C1[C@H](OC(=O)/C=C(\C)CC)C[C@@H](C(C)C)[C@@H]2[C@H]([C@@H](C)OC(C)=O)C(=O)C[C@@H]12 | inactive | inactive | inactive | inactive | 1.28 (inactive) | 0.917 | 1.09 |
| C[C@@H](C(=O)Nc1ccc(Cl)cc1)C1CCC(c2ccnc3ccc(F)cc23)CC1 (stereo partly specified) | 14.8 µM (active) | 13.2 µM (active) | inactive | inactive | -1.08 (inactive) | -1.14 | -0.907 |
| N#Cc1ccc(Cn2cncc2CN2CCN(c3cccc(Cl)c3)C(=O)C2)cc1 | 4.68 µM (active) | 2.63 µM (active) | inactive | inactive | -0.462 (inactive) | -0.168 | -0.142 |
| Cc1ccc(-n2nc(C(C)(C)C)cc2NC(=O)NCc2cc(F)ccc2Oc2ccc3c(cnn3CCO)c2)cc1 | 16.6 µM (active) | 14.8 µM (active) | inactive | inactive | 1.04 (inactive) | 0.682 | 0.464 |
| COc1ccccc1C(=O)Nc1cc2c(cc1N1CCNC[C@H]1C)n(C)c(=O)n2C | 20.9 µM (active) | 18.6 µM (active) | inactive | inactive | -0.6 (inactive) | -0.159 | 0.121 |
| C/C=C/C[C@@H](C)C(=O)[C@H]1C(=O)N[C@@H](C(C)C)C(=O)N(C)CC(=O)N(C)[C@@H](CC(C)C)C(=O)N[C@@H](C(C)C)C(=O)N(C)[C@@H](CC(C)C)C(=O)N[C@@H](C)C(=O)N[C@H](C)C(=O)N(C)[C@@H](CC(C)C)C(=O)N(C)[C@@H](CC(C)C)C(=O)N(C)[C@@H](C(C)C)C(=O)N1C | inactive | inactive | inactive | inactive | -0.152 (inactive) | -0.111 | 0.176 |
| C[C@@H](OC[C@@]1(c2ccccc2)CC[C@]2(CCC(=O)N2)CN1)c1cc(C(F)(F)F)cc(C(F)(F)F)c1 | 9.34 µM (active) | 9.34 µM (active) | inactive | inactive | -0.524 (inactive) | -0.495 | -0.395 |
| Nc1nc2cc(-c3ccc4ncc(C(=O)N5CCOCC5)n4c3)ccc2o1 | 8.33 µM (active) | 9.34 µM (active) | inactive | inactive | 1.25 (inactive) | 0.336 | 0.353 |
| Cc1ncc(NC(=O)c2cccc(C(F)(F)F)c2)cc1-c1cnc(OC2CCOCC2)c(N2CCOCC2)c1 | 18.6 µM (active) | 16.6 µM (active) | inactive | inactive | -1.52 (inactive) | -1.38 | -1.33 |
| COc1ccc(S(=O)(=O)Nc2cc(-c3csc(C#N)c3)ccc2C)cc1 | 0.105 µM (active) | 0.118 µM (active) | inactive | inactive | -0.571 (inactive) | -1.63 | -1.47 |
| Cc1cc(Nc2ncnc3ccc(NC4=NC(C)(C)CO4)cc23)ccc1Oc1ccn2ncnc2c1 | 18.6 µM (active) | 16.6 µM (active) | inactive | inactive | -0.395 (inactive) | -0.0434 | -0.29 |
| COc1ccc(Oc2cc(NCCC(F)(F)F)c3ncc(-c4ccc(C(=O)NC5CC5)c(C)c4)n3n2)c(F)c1F | 0.0235 µM (active) | 0.0148 µM (active) | inactive | inactive | 1.26 (inactive) | 0.0575 | -0.837 |
| NCCCC[C@H](NC(=O)[C@@H](NC(=O)[C@H](Cc1c[nH]c2ccccc12)NC(=O)[C@H](CCCCN)NC(=O)[C@H](CCCCN)NC(=O)[C@H](Cc1c[nH]c2ccccc12)NC(=O)[C@H](Cc1c[nH]c2ccccc12)NC(=O)[C@H](CCCCN)NC(=O)[C@@H](N)CCCCN)C(c1ccccc1)c1ccccc1)C(N)=O (H-KKWWKKW[Dip]K-NH2) | 13.2 µM (active) | 20.9 µM (active) | inactive | inactive | 0.988 (inactive) | 0.826 | 0.857 |
| CCc1cc(/C(C)=N/OCc2ccc(C3CCCCC3)c(C(F)(F)F)c2)ccc1CN1CC(C(=O)O)C1 | inactive | inactive | inactive | inactive | -0.0137 (inactive) | -0.327 | 0.118 |
| Cc1cc(OCCCc2c3n(c4c(-c5c(C)nn(C)c5C)c(Cl)ccc24)[C@H](C)CN(c2cn(C)c4ccc(C(=O)O)cc24)C3=O)cc(C)c1Cl | 4.68 µM (active) | 2.09 µM (active) | inactive | 3.21 µM (active) | 1.46 (inactive) | 0.906 | 1.25 |
| COc1ccc(-c2ccc3c(N4CCOC[C@@H]4C)nc(N4CCOC[C@@H]4C)nc3n2)cc1CO | 0.059 µM (active) | 0.0934 µM (active) | 18.3 µM (active) | 16.1 µM (active) | 1.14 (inactive) | 0.497 | 0.69 |
| CC(C)(C)NC(=O)c1cncn1C1CCN(c2ccc(-c3nnc(C(F)(F)F)o3)cn2)CC1 | 2.63 µM (active) | 2.35 µM (active) | inactive | inactive | -0.537 (inactive) | 0.427 | 0.071 |
